Reference: ChEMBL document CHEMBL3988442, “University of Dundee, Small-Polar-MMV Screening Library” (2021)
The campaign covered roughly 69,000 compounds. About 1,000 (1.4%) showed an effect of 50% or more. This excerpt belongs to a sample that is enriched for strong results.

Test system: Leishmania donovani
Assay: Leishmania intramacrophage assay
Type: functional, organism-based
Design: scale not given: in the data most compounds retested in dose-response had high values

COc1c(CNCc2ccc3c(c2)OCCO3)c(C(C)C)nn1C
Percent Effect (30 µM): -2.541%

CCc1nc(C)c(CN2CCN(c3ncnc4scc(C)c34)CC2)[nH]1
Percent Effect (30.3 µM, […]): -3.854%

CCc1nc(C)c(CN2CCN(c3ncnc4c(C)csc34)CC2)[nH]1
Percent Effect (30.3 µM, […]): 24.01%

Cc1n[nH]c(CN2CCN(c3ncnc4scc(C)c34)CC2)c1Cl
Percent Effect (30.3 µM, […]): 71.39%

Cc1ccccc1CCNC(=O)C1CC(=O)N(CC(F)(F)F)C1 (centres undefined)
Percent Effect (30 µM, 30.03 µM): 9.865%

O=C(NCCn1ccnc1)N1CCCC1c1ccc2c(c1)OCCO2 (centres undefined)
Percent Effect (30 µM): 14.25%

CC(C)(C(=O)NCc1n[nH]c(=O)[nH]1)c1ccc(F)cc1
Percent Effect (30.3 µM, […]): 17.25%

Cc1cc(=O)n2nc(Oc3cc(Cl)cc(Cl)c3)sc2n1
Percent Effect (30.3 µM, […]): -38.32%

Cc1cc(=O)n2nc(Oc3ccc(Cl)c(C)c3)sc2n1
Percent Effect (30.3 µM, […]): 74.91%

Cc1cc(=O)n2nc(Oc3ccc(F)c(F)c3)sc2n1
Percent Effect (30.3 µM, […]): -0.08982%

COC(=O)NC1(C(=O)NCc2ccc(-c3ccn[nH]3)cc2)CCCC1
Percent Effect (30.3 µM, […]): 3.496%

CNC(=O)c1sccc1N(C)S(=O)(=O)c1ccc(Cl)cc1
Percent Effect (30.3 µM, […]): 77.15%

CCNC(=O)c1sccc1N(C)S(=O)(=O)c1ccc(Cl)cc1
Percent Effect (30.3 µM, […]): 2.943%

CC(C)NC(=O)c1sccc1N(C)S(=O)(=O)c1ccc(Cl)cc1
Percent Effect (30 µM, 30.03 µM): 7.242%

Cc1ccc(C(=O)NC(CN2CCCC2=O)c2ccccc2)c(=O)[nH]1 (centres undefined)
Percent Effect (30 µM, 30.03 µM): -14.78%

Cc1ccc(C(=O)NC(C)CN2CCCC2=O)c(=O)[nH]1 (centres undefined)
Percent Effect (30 µM, 30.03 µM): 6.193%

Cc1ccc(C(=O)NCC(C)CN2CCCC2=O)c(=O)[nH]1 (centres undefined)
Percent Effect (30.3 µM, […]): 59.27%

Nc1nc(N)c2c(n1)OC1(CCCN(Cc3nccs3)CC1)C2 (centres undefined)
Percent Effect (30.3 µM, […]): 27.22%

Cc1nonc1CN(C)c1nc(-c2ccco2)nc2c1CCN(C)CC2
Percent Effect (30.3 µM, […]): 55.96%

Cc1noc(CN(C)c2nc(-c3ccco3)nc3c2CCN(C)CC3)n1
Percent Effect (30.3 µM, […]): -34.19%

Cc1cc(CN(C)c2nc(-c3ccco3)nc3c2CCN(C)CC3)on1
Percent Effect (30.3 µM, […]): -83.89%

Cc1cccc(CN2C(=O)CO[C@@H]3CN(Cc4cnn(C)c4)C[C@H]32)c1.O=C(O)C(F)(F)F.O=C(O)C(F)(F)F
Percent Effect (30.3 µM, […]): 15.94%

CC(C)(C)CNC(=O)c1ccc(C(=O)O)cn1
Percent Effect (30.3 µM, […]): -11.9%

CC(C)(C)CNC(=O)c1ccc(C(=O)O)nc1
Percent Effect (30.3 µM, […]): 60.75%

CC(C)(C)CNC(=O)c1ccc(C(=O)O)cc1
Percent Effect (30.3 µM, […]): 40.51%

Cc1ccc(-c2ncc(CN3CCOC(c4ccco4)C3)s2)o1 (centres undefined)
Percent Effect (30.3 µM, […]): -6.468%

COC(=O)CCCN(C)C(c1cccnc1)c1ccc(F)cc1F (centres undefined)
Percent Effect (30.3 µM, […]): 21.57%

CC(C)N1CC(c2ncc(-c3ccc4c(c3)OCCO4)[nH]2)CC1=O (centres undefined)
Percent Effect (30.3 µM, […]): 26.45%

O[C@H]1[C@H](NCCc2ccccn2)c2ccccc2C12CCNCC2
Percent Effect (30.3 µM, […]): -16.64%

COc1ccccc1CCN[C@@H]1c2ccccc2C2(CCNCC2)[C@H]1O
Percent Effect (30.3 µM, […]): 35.47%

Cc1ccc(CCN[C@@H]2c3ccccc3C3(CCNCC3)[C@H]2O)s1
Percent Effect (30.3 µM, […]): 84.2%

CNC(=O)[C@@H]1C[C@H]2CN(Cc3csc(C)n3)C[C@H]2N1C(C)C.O=C(O)C(F)(F)F.O=C(O)C(F)(F)F
Percent Effect (30.3 µM, […]): 29.27%

CC(C)N1Cc2cccc(NCC(=O)N(C)C3CCCCC3)c2C1
Percent Effect (30.3 µM, […]): 17.74%

CC(C)N1Cc2cccc(NCC(=O)N(C)C)c2C1
Percent Effect (30.3 µM, […]): 62.8%

CC(C)C(C)N1Cc2cccc(NCC(=O)N(C)C)c2C1 (centres undefined)
Percent Effect (30.3 µM, […]): 29.96%

Cc1cc(NC(=O)NCC2COc3ccccc3C2)no1 (centres undefined)
Percent Effect (30 µM): -28.91%

CN(C)C(=O)CO[C@@H]1CN(Cc2ccccc2F)[C@@H]2CCCO[C@@H]21.O=C(O)C(F)(F)F
Percent Effect (30.3 µM, […]): 10.19%

Cc1cccc(CN2CCO[C@H]3[C@@H](OCc4ccncc4)CC[C@@H]32)n1.O=C(O)C(F)(F)F.O=C(O)C(F)(F)F.O=C(O)C(F)(F)F
Percent Effect (30.3 µM, […]): 12.49%

Fc1ccc(CN2CCO[C@H]3[C@H](OCc4ccncc4)CC[C@@H]32)cc1.O=C(O)C(F)(F)F.O=C(O)C(F)(F)F
Percent Effect (30.3 µM, […]): 43.4%

COc1ccc(CN2CCO[C@H]3[C@H](OCc4ccncc4)CC[C@@H]32)cc1.O=C(O)C(F)(F)F.O=C(O)C(F)(F)F
Percent Effect (30.3 µM, […]): 60.6%

Fc1ccccc1CN1C[C@@H](OCc2ccncc2)[C@H]2OCCC[C@H]21.O=C(O)C(F)(F)F.O=C(O)C(F)(F)F
Percent Effect (30 µM, 30.03 µM): 54.27%

Fc1ccccc1CN1C[C@H](OCC2CCOCC2)[C@H]2OCCC[C@H]21.O=C(O)C(F)(F)F
Percent Effect (30.3 µM, […]): -19.24%

Cn1cc(S(=O)(=O)N(Cc2ccc(F)cc2F)C2CC2)cc1C(N)=O
Percent Effect (30.3 µM, […]): 34.27%

CNS(=O)(=O)CC1CCCN1C(=O)c1ccc(C)c(C)c1 (centres undefined)
Percent Effect (30.3 µM, […]): -9.061%

O=c1cc(-c2ccccc2)nc2n1CCCCC2
Percent Effect (30.3 µM, […]): -39.42%

COCC(=O)NCc1cc2n(n1)CCCN(CCCC1CCCC1)C2
Percent Effect (30.3 µM, […]): 20.98%

COCC(=O)N1CCC2(CCN(c3cnn(C)c3)C2=O)C1 (centres undefined)
Percent Effect (30.3 µM, […]): 13.44%

O=C([C@@H]1C[C@@H]2CCN(C3CCOCC3)C[C@@H]2O1)N1CCOCC1
Percent Effect (30.3 µM, […]): 9.764%

Cc1nn(C)cc1CN(C)C(=O)c1cnccn1
Percent Effect (30.3 µM, […]): -25.04%

CCC(=O)NCCNC(=O)c1nn(C)c(C)c1Cl
Percent Effect (30.3 µM, […]): -0.8741%

CCN1CCN(C[C@@H]2CN(c3ncc(Cl)cc3Cl)C[C@@H]2CO)CC1
Percent Effect (30.3 µM, […]): 62.72%

CCN1CCN(C[C@@H]2CN(c3ncc(Cl)cc3F)C[C@@H]2CO)CC1
Percent Effect (30.3 µM, […]): 46.16%

CCN1CCN(C[C@@H]2CN(c3ncccc3Cl)C[C@@H]2CO)CC1
Percent Effect (30.3 µM, […]): 25.54%

O=C(NCCc1nccs1)[C@H](c1ccccc1)n1cnnn1
Percent Effect (30.3 µM, […]): 10.58%

CCCNc1cc(-c2c[nH]nc2C2CCN(C(=O)C3CCC3)C2)ccn1 (centres undefined)
Percent Effect (30.3 µM, […]): 53.3%

Nc1cc(-c2c[nH]nc2C2CCN(C(=O)C3CCCC3)C2)ccn1 (centres undefined)
Percent Effect (30.3 µM, […]): 42.83%

Cc1c[nH]nc1C1CCN(C(=O)C2CCOCC2)C1 (centres undefined)
Percent Effect (30.3 µM, […]): -3.336%

CN1CCC(c2n[nH]cc2-c2ccnc(N)c2)C1 (centres undefined)
Percent Effect (30.3 µM, […]): 52.81%

CC(C)N1CCC(c2n[nH]cc2-c2ccnc(N)c2)C1 (centres undefined)
Percent Effect (30.3 µM, […]): 28.17%

Nc1cc(-c2c[nH]nc2C2CCCCN2C(=O)C2CCCC2)ccn1 (centres undefined)
Percent Effect (30.3 µM, […]): 12.99%

CC(C)Nc1cc(-c2c[nH]nc2C2CCN(C(=O)C3CCC3)C2)ccn1 (centres undefined)
Percent Effect (30.3 µM, […]): 63.06%

CC(=O)N1CCC(c2n[nH]cc2-c2ccnc(N)c2)C1 (centres undefined)
Percent Effect (30.3 µM, […]): 29.98%

CC(C)CNc1cc(-c2c[nH]nc2C2CCN(C(=O)C3CC3)C2)ccn1 (centres undefined)
Percent Effect (30.3 µM, […]): 60.8%

Cc1c[nH]nc1C1CCN(C(=O)C2CCCC2)C1 (centres undefined)
Percent Effect (30.3 µM, […]): -28.74%

CC(C)Nc1cc(-c2c[nH]nc2C2CCN(C(=O)C3CC3)C2)ccn1 (centres undefined)
Percent Effect (30.3 µM, […]): 49.22%

CC(C)OCC(=O)N1CCC(c2ncncc2-c2ccnc(N)c2)C1 (centres undefined)
Percent Effect (30.3 µM, […]): -5.314%

COCCNC(=O)[C@H]1CN(Cc2cccs2)C[C@H]2OCC[C@@H]12.O=C(O)C(F)(F)F
Percent Effect (30.3 µM, […]): -23.24%

Cn1cc(-c2cc(C(F)(F)F)nn2CCC#N)cn1
Percent Effect (30.3 µM, […]): -0.6212%

CCCn1nccc1-c1nccnc1CC1CCN(C(C)=O)CC1
Percent Effect (30.3 µM, […]): -24.99%

NCCn1nc(C2CCN(C(=O)CC3CCCCC3)C2)c2nccnc21 (centres undefined)
Percent Effect (30 µM, 30.03 µM): -5.021%

Nc1ccc(C(=O)N2C[C@@H]3CC[C@H](C2)N(Cc2ccccc2)C3)cn1
Percent Effect (30.3 µM, […]): 19.02%

COC1COC2(CCN(CC3CC3)CC2)C1.O=C(O)C(F)(F)F (centres undefined)
Percent Effect (30.3 µM, […]): 18.41%

COCCC(=O)N1C[C@@H](c2ccc(F)c(F)c2)[C@@]2(CCCC(=O)N2)C1
Percent Effect (30.3 µM, […]): 28.03%

COC(=O)N1CCCC(C(=O)NCCc2c[nH]c3cc(C)ccc23)C1 (centres undefined)
Percent Effect (30.3 µM, […]): 6.757%

Cc1ccc(C2CSCCN2C(=O)c2ccc(C(N)=O)cc2)o1 (centres undefined)
Percent Effect (30 µM, 30.03 µM): 7.343%

Cc1nccnc1N1C[C@H](NC(=O)CNS(C)(=O)=O)[C@@H](C2CC2)C1
Percent Effect (30.3 µM, […]): 8.886%

Cn1nc(C(=O)N2CCOCC2)c2c1CN(CC1CC1)C2.O=C(O)C(F)(F)F.O=C(O)C(F)(F)F
Percent Effect (30.3 µM, […]): 55.32%

Cn1nc(C(=O)N2CCOCC2)c2c1CN(CC1CCC1)C2
Percent Effect (30.3 µM, […]): 23.43%

Cn1nc(C(=O)N2CCCC2)c2c1CN(CC1CCOCC1)C2
Percent Effect (30.3 µM, […]): -0.9877%

CC(C)(C)C(=O)NCCC(=O)NC(C)(C)c1ccc2c(c1)OCO2
Percent Effect (30.3 µM, […]): 2.237%

c1cncc(OCc2noc3c2CN(Cc2ccoc2)CC3)c1
Percent Effect (30 µM, 30.03 µM): 10.86%

O=C(N1CCCC1)N1CCc2onc(COc3cccnc3)c2C1.O=C(O)C(F)(F)F
Percent Effect (30.3 µM, […]): 0.9186%

Cc1cnc(N2CCc3onc(COc4cccnc4)c3C2)nc1
Percent Effect (30.3 µM, […]): 77.52%

CNS(=O)(=O)Cc1ccc(CNC(=O)c2cccc(C)n2)cc1
Percent Effect (30 µM, 30.03 µM): 36.89%

Cc1cc2c(cc1NC(=O)NC(C)(C)C)OCO2
Percent Effect (30.3 µM, […]): -22.07%

Cc1nnc(CN(CCc2ccccc2)C2CCN(C)CC2)s1
Percent Effect (30.3 µM, […]): 1.604%

NCCn1nc(C2CCN(Cc3ccccc3)C2)c2nccnc21 (centres undefined)
Percent Effect (30.3 µM, […]): 5.976%

NCCn1nc(C2CCN(Cc3ccc(Cl)c(Cl)c3)C2)c2nccnc21 (centres undefined)
Percent Effect (30 µM, 30.03 µM): 52.46%

NCCn1nc(C2CCN(Cc3ccccc3Cl)C2)c2nccnc21 (centres undefined)
Percent Effect (30.3 µM, […]): 9.93%

c1ccc2c3c([nH]c2c1)CN(Cc1cc2n(n1)CCNC2)CC3
Percent Effect (30.3 µM, […]): 19.37%

Clc1cccc2c3c([nH]c12)CCN(Cc1cc2n(n1)CCNC2)C3
Percent Effect (30.3 µM, […]): 28.65%

Clc1cccc2c3c([nH]c12)CCN(Cc1cc2n(n1)CCCNC2)C3
Percent Effect (30.3 µM, […]): 94.36%

COc1ccc(C(C)N(C)Cc2c(C(C)C)[nH]c3ncccc23)cc1 (centres undefined)
Percent Effect (30.3 µM, […]): -22.28%

CCN1CCCC1CN(CCN(C)C)S(=O)(=O)c1ccccc1C#N (centres undefined)
Percent Effect (30.3 µM, […]): 13.5%
